Compounds with a hit are over-represented: about 4.8% of the library has one in this group of screens.
TIM10 inh: growth inhibitors of isogenic TIM10 control yeast, primary screen, counter-screen for tim10-1 yeast inhibitor project, luminescence, uHTS; inhibition, % at 10 µM; S. cerevisiae TIM10 strain growth, BacTiter-Glo luminescence, 24 h; 330,000 compounds, 1.4% hits;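 active = inhibition of 40% or more at the single tested concentration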;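 also: wild-type TIM10 isogenic control strain grown at permissive 25 °C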
SKKanGAS inh: S. pyogenes SKKanGAS growth inhibitors in kanamycin, primary screen, streptokinase expression inhibitor project, SKKanGAS strain, BacTiter-Glo luminescence | AID 1662, 2009 | 6 h | 300,000 compounds, 1.3% hits | inhibition, % at 7.5 µM;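 active = mean replicate score, as percent of positive control median, at least 50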;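 also: strain carries kanamycin resistance gene driven by streptokinase promoter and grows in 40 µg/ml kanamycin; loss of luminescence reflects streptokinase promoter inhibition or plain growth inhibition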
tim10-1 inh: growth inhibitors of tim10-1 mutant yeast, primary screen, luminescence, uHTS. S. cerevisiae tim10-1 ts strain growth, BacTiter-Glo, 24 h. inhibition, % at 20 µM. 330,000 compounds, 2.2% hits. AID 463190, 2010;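 active = inhibition of at least 40%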;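 also: mutant grown at 25 °C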
NALP1 inh: NALP1 inflammasome inhibitors in reconstituted yeast, colorimetric, S. cerevisiae, triplicate retest; inhibition, % at 10 µM; S. cerevisiae NALP1/ASC/caspase-1 growth, X-gal OD620, 72 h; AID 2071, 2009; 280,000 compounds, 0.61% hits; in the data active = inhibition mostly above about 24%, no sharp cut-off; inactive = mostly below about 32%
tim23-1 inh: growth inhibitors of tim23-1 mutant yeast, primary screen, luminescence, uHTS; S. cerevisiae tim23-1 growth, BacTiter-Glo luminescence, 24 h; inhibition, % at 20 µM; 330,000 compounds, 1.3% hits; AID 463212, 2010;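 active = growth inhibition of the mutant yeast at or above 50%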;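 also: temperature-sensitive mutant grown at 25 °C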
PfHsp90 set2: growth inhibition of PfHsp90-expressing yeast, primary screen, antimalarial PfHsp90 inhibitor project, S. cerevisiae, BacTiter-Glo luminescence, single point, set 2. inhibition, % at 9.4 µM. BacTiter-Glo ATP, 48 h; yeast lacking PDR1 and PDR3 efflux regulators. AID 504621, 2011. 310,000 compounds, 0.32% hits;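 active = every replicate shows inhibition above about 80%, whatever the replicate mean, limit read from the data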
tim10-1 conf: growth inhibitors of tim10-1 mutant yeast, confirmation, single concentration, luminescence, S. cerevisiae | shares compounds with tim10-1 inh | S. cerevisiae tim10-1 ts strain growth, BacTiter-Glo, 24 h | inhibition, % at 20 µM | 7,400 compounds, 56% hits;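 active = inhibition of yeast growth at or above a set limit in either of two repeat tests at 20 µM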;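 also: tim10-1 mutant grown at permissive 25 °C to find synthetic lethal compounds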
tim10 confirm: growth inhibitors of wild-type TIM10 yeast, confirmation, counter-screen for tim10-1 synthetic lethality project, single concentration, luminescence, S. cerevisiae; shares compounds with TIM10 inh; S. cerevisiae tim10 strain growth, BacTiter-Glo luminescence, 24 h; inhibition, % at 10 µM; 4,600 compounds, 63% hits; AID 463215, 2010;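 active = inhibition of yeast growth at or above a set limit in either of two replicates at 10 µM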; also: this counterscreen used the strain with wild-type TIM10
tim23-1 conf: tim23-1 mutant yeast growth inhibitors, confirmation, luminescence, single concentration; shares compounds with tim23-1 inh; S. cerevisiae tim23-1 growth, BacTiter-Glo luminescence, 24 h; inhibition, % at 20 µM; 4,400 compounds, 83% hits; AID 463218, 2010;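 active = inhibition above about 39% in either of two replicate wells at 20 µM, limit read from the data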;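 also: temperature-sensitive tim23-1 mutant grown at 25 °C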
Each line names hits and unclear results; the compound was inactive in the other large screens (follow-up assays come after a bar, where shown).

O=C(Nc1ccccn1)c1ccc2c(c1)S(=O)(=O)c1ccccc1C2=O	none
O=Cc1cc2ccccc2nc1SCCCF	TIM10 inh 78, tim10-1 inh 64, tim23-1 inh 67 | tim10-1 conf 69 | tim10 confirm 72 | tim23-1 conf 55
C/C=C/C(=O)Nc1cccc(C2=NOC3(C2)C[C@H](C(N)=O)N(C(=O)c2ccccc2C(=O)c2ccccc2)C3)c1 (stereo not given in full)	none (no result: PfHsp90 set2)
Oc1c(I)cc(I)c2cccnc12	TIM10 inh 53.1, SKKanGAS inh 92.5, tim10-1 inh 71.5, tim23-1 inh 68.8, PfHsp90 set2 109.3 | tim10-1 conf 65.2 | tim10 confirm 75.6 | tim23-1 conf 55.7
CC(=O)NC1Sc2ccccc2N=C1c1ccccc1 (stereo not given)	TIM10 inh 42, tim10-1 inh 43, tim23-1 inh 73 | tim10-1 conf 54 | tim10 confirm 56 | tim23-1 conf 79
CCOC(=O)c1sc(=NC(=O)c2ccc(OC)c(OC)c2)n(C)c1C	none
C=CC[C@@H]1C=C(C)C[C@H](C)C[C@H](OC)[C@H]2O[C@@](O)(C(=O)C(=O)N3CCCC[C@H]3C(=O)O[C@H](/C(C)=C/[C@@H]3CC[C@@H](O)[C@H](OC)C3)[C@H](C)[C@@H](O)CC1=O)[C@H](C)C[C@@H]2OC	TIM10 inh 73, tim10-1 inh 77, tim23-1 inh 68 (no result: NALP1 inh, PfHsp90 set2) | tim10-1 conf 79 | tim10 confirm 74 | tim23-1 conf 68
Cc1cc(O)c(C(C)C)cc1NC(=O)Nc1ccc([N+](=O)[O-])cc1	none (no result: TIM10 inh, SKKanGAS inh, tim10-1 inh, NALP1 inh, tim23-1 inh)
COc1ccccc1N1CCN(Cc2cc(Br)c(O)c3ncccc23)CC1	SKKanGAS inh 82.3, tim10-1 inh 53.6, tim23-1 inh 67.5 | tim10-1 conf inactive | tim23-1 conf 57.4
Clc1ccc(-n2nnnc2Sc2ncnc3sccc23)cc1	tim10-1 inh 43.0, tim23-1 inh 69.6 (no result: NALP1 inh) | tim10-1 conf 32.9 | tim23-1 conf 50.2
O=c1oc2cc(Oc3c([N+](=O)[O-])cc(C(F)(F)F)cc3[N+](=O)[O-])ccc2c2c1CCCC2	TIM10 inh 69, tim10-1 inh 72, tim23-1 inh 76 (no result: PfHsp90 set2) | tim10-1 conf 65 | tim10 confirm 74 | tim23-1 conf 79
CNCCCOc1ccc(C(C)(C)c2ccccc2)cc1	none (no result: TIM10 inh, tim10-1 inh, tim23-1 inh, PfHsp90 set2)
Cc1cc(O)c(C(=O)/C=C/c2ccc(Cl)cc2)c(=O)o1	tim10-1 inh 47.2, tim23-1 inh 53.3 | tim10-1 conf 39.6 | tim23-1 conf 51.6
O=C1CC(N2CCC(c3nc4ccccc4o3)CC2)C(=O)N1c1ccc(F)cc1 (stereo not given)	none
N/C(=N\OC(=O)N1c2ccccc2Sc2ccccc21)c1ccccc1	TIM10 inh 84.1, tim10-1 inh 61.1, tim23-1 inh 66.0 | tim10-1 conf 47.9 | tim10 confirm 85.3 | tim23-1 conf 50.0
Nc1n[nH]c2cc(=O)n(-c3cccc(C(F)(F)F)c3)nc12	none
COc1ccc(S(=O)(=O)N(C)c2ccccc2)c2cccnc12	none
C#CCOC(=O)c1ccccc1C(=O)n1nnc2ccccc21	none
CCc1ccc(-c2cc(C(=O)Nn3cnnc3)c3ccccc3n2)cc1	tim10-1 inh 54.1, tim23-1 inh 52.7 | tim10-1 conf 35.6 | tim23-1 conf 39.5

Screening results deposited in PubChem BioAssay by several laboratories.
